High-throughput results as filed in PubChem.
Only some compounds are listed: those with a hit (about 15% of all), similar ones and a draw of the others.
Sm TGR block: S. mansoni TGR enzyme inhibition; Q962Y6; purified TGR, DTNB reduction, TNB absorbance 405 nm; Potency, µM (top dose mostly 114 µM), inactives show top-dose activity change, negative = inhibition, actives largely listed as inhibitors; 3% of 360,000 active; note: potency is the fitted concentration of half-maximal effect; % is set by controls: 0 for no effect and ±100 for the full control effect; nearly all actives have a fitted effect of over 60% in size
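Kinetic colorimetric format: TGR-catalysed, NADPH-driven DTNB reduction monitored via TNB absorbance. Enzyme dispensed at 20 nM; compound exposure 15 min at room temperature before reaction start.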
Pf growth 48h: inhibits P. falciparum growth in the first generation, 48 h. 5.9% of 310,000 active. P. falciparum luciferase growth in erythrocytes, 48 h. Potency, µM (series often up to 28.7 µM), for inactives: at the highest dose activity change, negative = inhibition, most hits filed as inhibitors; note: potency is the fitted concentration of half-maximal effect; % is set by controls: 0 for no effect and ±100 for the full control effect
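Erythrocytes infected with P. falciparum carrying an integrated firefly luciferase reporter (2% hematocrit, 0.1% parasitemia final) were exposed to compounds in RPMI 1640 with 0.5% Albumax at 37 C, 5% CO2. Growth inhibition was scored as reduced luminescence.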
Pf growth 96h: inhibits malaria parasite growth, 96 h; P. falciparum luciferase reporter growth, 96 h; Potency, µM (top dose mostly 28.7 µM), without a hit: at the highest dose activity change, negative = inhibition, hits mostly inhibitors; 6.9% of 320,000 active; note: potency is the fitted concentration of half-maximal effect; % is set by controls: 0 for no effect and ±100 for the full control effect
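Readout is luminescence from an integrated firefly luciferase in P. falciparum. Red cells, 2% hematocrit and 0.05% parasitemia final, were cultured with compound through two parasite generations (96 hours) at 37 C, 5% CO2.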
HCV inhibitor: blocks hepatitis C virus; 3.4% of 340,000 active; AID 651820; Potency, µM (titrated, usually from 41.8 µM), without a hit: top-dose activity change, negative = inhibition, hits mostly inhibitors; Huh7.5.1 HCVcc-Cre infection, luciferase reporter, 44 h; note: potency is the fitted concentration of half-maximal effect; % is set by controls: 0 for no effect and ±100 for the full control effect
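Whole-lifecycle infectious HCVcc-Cre system; cells 1,000/well, compound then virus (~0.5 moi) added 4 h after plating, 44 h culture. Luciferase read 15 sec following 15 min substrate incubation, room temp.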
HCMV antiviral: human cytomegalovirus inhibition. activity change, negative = inhibition, % at 57.5 µM. AID 1259415. HFF cells, HCMV-luciferase reporter, 72 h; active compounds read low. 4.5% of 410,000 active; in the data active = activity change below about -60%; inconclusive = no clear call, values can overlap the other calls; inactive = above about -39%; note: % is set by controls: 0 for no effect and ±100 for the full control effect
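Human foreskin fibroblasts infected with luciferase-reporter HCMV at MOI 1 PFU/cell, compounds at two doses. Luciferase measured 72 h post infection; normalized to buffer-only basal and Salinomycin (10uM) controls.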
SARS PLpro yeast: inhibitors of SARS-CoV papain-like protease in yeast | S. cerevisiae expressing SARS-CoV PLpro, growth rescue | Potency, µM (doses to about 32.9 µM), for inactives: at the highest dose activity, positive = growth rescue, actives largely listed as activators | 0.19% of 330,000 active | AID 485353; calls by dose curve; note: potency is the fitted concentration of half-maximal effect; 0% is about no effect; nearly all actives have a fitted effect of over 55% in size
* hit, by the source's call; u = inconclusive; x = no result given; [ ] = dose if it differs, or a comment. Unless noted, calls come from the whole dose curve; as a rule, active = well fitted curve in the direction sought with a large enough effect; inconclusive = small, poorly fitted or top-dose-only effect, or another doubt; inactive = no such curve, though single readings can be large; an effect the other way counts as inactive or inconclusive.

SMILES	Sm TGR block	Pf growth 48h	Pf growth 96h	HCV inhibitor	HCMV antiviral	SARS PLpro yeast
O=C(NCCC(=O)N1CCCCC1)c1ccc(Br)cc1	-19.6%	76.1%	74.8%	15.5%	-7.3	x
CC1CCCN(c2nc(-c3cccnc3)nc3scc(-c4ccccc4)c23)C1 (centres undefined)	-4.9%	-29.3%	u	u	-32.6	-19.2%
CCN1CCN(C(=O)c2ccc(CNS(=O)(=O)c3cccc(OC)c3)cc2)CC1	15.9%	13.6%	u	17.2%	4.2	1.3%
Cc1cc(C)c2cc(CN(Cc3ccc4c(c3)OCO4)Cc3nnnn3Cc3ccco3)c(=O)[nH]c2c1	39.8µM*	u	u	u	-14.6	-0.1%
CCOC(=O)CCC(=O)Nc1ccc(S(=O)(=O)N2CCCCC2)cc1	0.0%	-2.8%	5.22µM*	1.2%	-31.5	-0.2%
Nc1ccc2nc(Cc3ccccc3)[nH]c2c1	-0.5%	9.28µM*	10.4µM*	u	3.9	0.7%
O=C(NCc1ccc2c(c1)OCO2)c1cc2c(s1)CSC2	-12.1%	20.4%	37.0%	2.1%[8.37 µM]	18.9	3.2%
COC(=O)c1sc(N/N=C/c2ccc(C(C)C)cc2)nc1C	-16.7%	9.28µM*	u	u	-18.4	0.6%
Cc1ccc(-c2nc(NCc3cccnc3)c3ccccc3n2)cc1	0.0%	u	75.5%	u	-19.8	-13.8%
CN(C(=O)c1c[nH]c(=O)cc1C(F)(F)F)c1ccc(Cl)cc1	-18.4%	u	u	1.8%	-9.7	0.2%
N=c1sccn1CC(=O)Nc1ccccc1Sc1ccccc1	1.5%	-8.2%	0.0%	-12.8%	-62.1*	-1.2%
CN(c1cccc(F)c1)c1cc2c(c3c1ccn3C)C1CCC2O1 (centres undefined)	x	x	x	x	2.9	x
CC12CCC(=O)N1C(C(=O)Nc1ccc(S(=O)(=O)N3CCCCC3)cc1)CS2 (centres undefined)	-0.5%	u	0.2%	13.1%	-6.4	5.2%
CN(C)CCCN(C(=O)c1ccc(Br)s1)c1nc2cc3c(cc2s1)OCO3	6.8%	-10.3%	u	u	-103.2*	-5.3%
COc1cccc(CNC(=O)[C@@H]2CCCN2C(=O)[C@@H]2CCCN2)c1	x	x	x	x	-3.2	x
COc1cccc(NC(=O)Cn2c(=O)n(-c3cc(OC)c(OC)c(OC)c3)c(=O)c3ccccc32)c1	8.6%	10.4µM*	u	10.1%	-38.7	0.4%
Cc1ccc2cc(/C=N/NC(=O)[C@H]3C[C@@H]3c3ccccc3)c(Cl)nc2c1	2.4%	2.94µM*	2.08µM*	11.9%	14.0	-12.2%
O=S(=O)(Nc1ccccn1)c1ccc(C2CCCCC2)cc1	1.9%	-6.1%	9.28µM*	8.7%	116.4	-2.5%
c1cncc(CNc2ccc3c(c2)OCO3)c1	15.8µM*	x	-101.5%	28.8%	-9.4	-23.7%
O=C(c1cccc(Br)c1)N1CCN(S(=O)(=O)N2CCCCC2)CC1	-4.5%	16.4%	13.9%	3.8%	-10.5	-2.6%
CCCn1c(NCc2ccccc2NS(=O)(=O)c2ccc(C)cc2)nc2ccccc21	-0.7%	u	33.5%	u	-25.7	2.0%
Cc1c(Cl)cccc1Nc1ncccc1C(=O)OCC(O)CO (centres undefined)	2.7%	14.7%	46.9%	x	x	2.6%
Cc1oc2c(CN3CCC(C)CC3)c(O)ccc2c(=O)c1-c1ccccc1	-5.7%	2.94µM*	4.15µM*	5.0%	-4.2	-0.2%
COc1ccc(C(=O)Nc2nc3n(n2)C(c2ccccc2)C=C(c2ccccc2)N3)cc1 (centres undefined)	3.16µM*	x	x	x	-13.1	x
Cc1ccc(C(C)C)c(OCC(=O)Nc2ccccc2N2CCN(C)CC2)c1	3.7%	6.57µM*	24.4%	u	-73.7*	6.5%
SMILES	Sm TGR block	Pf growth 48h	Pf growth 96h	HCV inhibitor	HCMV antiviral	SARS PLpro yeast
Nc1ncc(Br)cc1S(=O)(=O)NCCC(=O)N1CCN(c2ccccn2)CC1	-3.5%	11.7µM*	5.8%	27.2%	-30.0	-0.3%
Cn1c(NCCCCO)nc2c1c(=O)n(Cc1ccc(Cl)cc1)c(=O)n2C	-6.8%	x	x	x	-14.9	x
Nc1ccc([As](=O)(O)O)cc1	35.5µM*	15.1µM*	8.28µM*	14.1%[8.37 µM]	76.4	-2.4%
CC(C)[C@@H]1CC[C@@H](C)C[C@H]1O	x	x	x	x	43.9	x
COc1ccc(CC(=O)Nc2cc(S(=O)(=O)Nc3ccc(OC)cc3)ccc2OC)cc1	x	x	x	12.6µM*	u	-1.6%
Nc1ccc2nc(-c3ccc(Cl)cc3)[nH]c2c1	-2.0%	x	u	-15.9%	216.5	-27.1%
Cc1ccc(CN2C(=O)c3ccccc3Sc3ccc(C(=O)NCCCN4CCOCC4)cc32)cc1	2.6%	11.7µM*	43.9%	32.2%	-38.3	22.5%
O=C(CSc1nnc(-c2ccccc2)n1-c1ccccc1)NCc1ccco1	-0.7%	-8.8%	60.6%	6.4%	-2.1	-7.6%
NC(=O)c1ccc(Oc2ccc3ccc(=O)oc3c2)c([N+](=O)[O-])c1	-6.6%	5.2%	-0.3%	4.7%	6.4	0.0%
CC(C)C(C(=O)Nc1nccs1)c1ccc(Cl)cc1 (centres undefined)	-3.5%	u	9.28µM*	u	u	-1.3%
CSc1ccc(C2c3[nH]c4ccccc4c3CCN2C(=O)CCC2CCCC2)cc1 (centres undefined)	-1.5%	x	x	x	-77.9*	x
COc1cccc(CNC(=O)Cn2c(C)c3cnn(-c4ccccc4)c(=O)c3c2C)c1	-0.3%	x	x	x	-17.7	x
CN1OC[C@@H]2CN(C(=S)NCCc3ccccc3)[C@H](c3ccc(-n4ccnc4)cc3)C[C@@H]21	x	x	x	x	4.6	x
Nc1ncncc1-c1ccc2ccccc2c1	16.7%	-6.8%	1.2%	9.3%	-74.6*	-1.6%
[2H]C([2H])(CCOS(N)(=O)=O)c1ccccc1	4.1%	14.9%	-19.9%	13.9%	21.6	7.8%
CCOc1ccc(C2C(C(=O)OC)=CN(CCOC)C=C2C(=O)OC)cc1	-1.4%	u	u	11.3%	15.6	6.3%
CC(=O)c1cc2c(cc1NC(=O)c1ccccc1C)OCO2	x	17.8%	35.8%	x	x	1.4%
CCc1nn(CC(=O)NC(C)C)c(=O)c2cc3cc(F)ccc3n12	-0.2%	x	x	x	-6.4	x
Cc1ccccc1NS(=O)(=O)c1ccc(S(=O)(=O)N2CCCC2)cc1	x	x	x	x	-12.8	x
O=C(COC(=O)c1c[nH]c(=O)[nH]c1=O)Nc1cccc([N+](=O)[O-])c1	-19.3%	3.1%	0.5%	-21.0%	-5.4	0.0%
